Assay outcomes deposited in PubChem BioAssay by National Center for Advancing Translational Sciences (NCATS).
KB-3-1 cytotox = KB-3-1 parental cell cytotoxicity; Potency, µM (top dose mostly 46.1 µM), hits mostly cytotoxic; 1.4% of 400,000 active; KB-3-1 viability, CellTiter-Glo ATP luminescence, 72 h; AID 1347075; note: % is set by controls: 0 for no effect and ±100 for the full control effect; nearly all actives have a fitted effect of over 60% in size
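Here the drug-naive KB-3-1 line serves as comparator for MDR sub-line selectivity; cells received compound titrations, 72 h at 37 °C, then CellTiter-Glo readout.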
HT1080 IDH1KD tx = toxicity to HT-1080 IDH1 knockdown cells (counter line). HT-1080 IDH1 knockdown viability, ATP luminescence, 48 h. Potency, µM (series often up to 46.1 µM), inactives show at the top dose activity, negative = toxicity, most hits filed as cytotoxic. 2% of 360,000 active;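 note: 0% = DMSO wells and -100% = cell-free medium wells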
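IDH1KD HT-1080 cells, 750/well, RPMI + 5% FBS; compound pinned after 2 h settling; 48 h, 37 °C; CellTiter-Glo luminescence; % activity normalised to DMSO and no-cell wells; curves fitted, classed by r2 and efficacy.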
ATXN2 expr inh = inhibitors of ATXN2 expression. HEK-293 ATXN2-luciferase reporter, luminescence, 24 h. 0.72% of 360,000 active. Potency, µM (doses to about 57 µM), for inactives: at the top dose activity change, negative = inhibition, actives largely listed as inhibitors; note: % is set by controls: 0 for no effect and ±100 for the full control effect; nearly all actives have a fitted effect of over 55% in size
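ATXN2-luciferase reporter cells (luciferase flanked by upstream and downstream ATXN2 gene portions) were treated 24 h at 37 °C with compounds at up to 57 uM. SteadyGlo luminescence gave expression; GF-AFC fluorescence gave viability.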
ATXN viability = viability counter-screen for ATXN expression inhibitors | Potency, µM (top dose mostly 56.7 µM), usual class: cytotoxic | AID 651635 | S2 cells (HEK-293 line with an ATXN2-luciferase reporter) viability, CellTiter-Fluor protease fluorescence, 24 h | 0.49% of 400,000 active; note: nearly all actives have a fitted effect of over 40% in size
HT1080NT lethal = kills 2HG-producing HT-1080-NT fibrosarcoma cells; HT-1080-NT fibrosarcoma viability, CellTiter-Glo ATP luminescence, 48 h; Potency, µM (titrated, usually from 46.1 µM), inactives show at the highest dose activity, negative = less viability, hits mostly cytotoxic; 1.6% of 360,000 active; AID 686970;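 note: NT is the 2HG producing partner of a matched IDH1 knockdown line; 0% = DMSO-treated cells and -100% = media-only wells without cells; nearly all actives have a fitted effect of over 55% in size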
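Luminescent CellTiter-Glo readout after 48 hours of compound exposure at 37 degrees C defined viability of HT-1080-NT cells. Activity was normalized to DMSO wells and cell-free media wells; concentration-response curves were fitted and assigned curve classes.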
KB-V1 cytotox = KB-V1 MDR subline cytotoxicity. KB-V1 MDR cells viability, CellTiter-Glo, 72 h. Potency, µM (titrated, usually from 46.1 µM), usual class: cytotoxic. 3.4% of 400,000 active; note: % is set by controls: 0 for no effect and ±100 for the full control effect; nearly all actives have a fitted effect of over 60% in size
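Cytotoxicity toward P-gp-expressing KB-V1 cells was determined as loss of CellTiter-Glo luminescence after 72 h at 37 degrees C. Compounds were tested in quantitative HTS format across a concentration range, with curves fitted to normalized data.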
The depositor's hits bear a star; i = inactive; ? = inconclusive; / = not tested or not shown. Sampled rows, rich in hits. Any-hit rate of the full collection: about 6.2%. Calls come from the whole dose curve; as a rule, active = well fitted curve in the direction sought with a large enough effect; inconclusive = small, poorly fitted or top-dose-only effect, or another doubt; inactive = no such curve, though single readings can be large; an effect the other way counts as inactive or inconclusive. Potency is the fitted concentration of half-maximal effect.

SMILES | KB-3-1 cytotox | HT1080 IDH1KD tx | ATXN2 expr inh | ATXN viability | HT1080NT lethal | KB-V1 cytotox
CC(C)C(NC(=O)c1ccccc1)C(=O)OCc1cc([N+](=O)[O-])cc2c1OCOC2 (stereo not drawn) | i | -8% | / | i | -2% | i
Cc1ccccc1N1C(=O)[C@@H]2Cc3ccccc3CN2C1=O | i | -6% | -7% | i | -11% | 16µM*
Cc1ccc(C(=O)NCCc2csc(-c3cccnc3)n2)cc1 | i | 13% | -1% | ? | -4% | i
CC/C(=C(/CC)c1ccc(O)cc1)c1ccc(O)cc1 | i | 15µM* | ? | ? | ? | ?
CCC(=O)N1CCC1(C)C(=O)Nc1cccc(OC)c1 (stereo not drawn) | i | 3% | 8% | i | 17% | i
COc1cc(OC)c(OC)cc1CNC(=O)c1ccc(COc2ccccc2)cc1 | ? | -26% | -13% | i | -3% | 12µM*
Brc1ccc2ncnc(Nc3ccc(N4CCOCC4)cc3)c2c1 | ? | -27% | 30% | i | -25% | 2.9µM*
C=CCNc1nc(NCc2ccc(NC(C)=O)cc2)c2sc(-c3ccccc3)cc2n1 | ? | -21% | ? | 32µM* | 18µM* | ?
CCN(CC)C(=O)Cn1c(=O)n(-c2ccc(Cl)cc2)c(=O)c2c3c(sc21)CCC3 | i | / | 10% | i | / | i
Cc1ccccc1CN1C(=O)c2ccccc2C1c1nnnn1-c1ccc2c(c1)OCCO2 (stereo not drawn) | 2.9µM* | 3.3µM* | 7% | ? | 3.7µM* | 5.8µM*
CCOc1ccc(C(=O)Nc2ccc3oc(-c4cccnc4)nc3c2)cc1 | i | / | -2% | i | / | i
OC(COC(c1ccc(Cl)cc1)c1ccc(Cl)cc1)CN1CCN(c2ccccn2)CC1 (stereo not drawn) | 18µM* | ? | ? | i | ? | ?
CCOc1ccccc1C(=S)NC1CCCCC1 | i | 8% | -3% | ? | 0% | i
Cc1cc(Cl)cc(Br)c1OCCCN1C(=O)NC(C)(C)C1=O | ? | 5% | 4% | i | -4% | 18µM*
Cc1cc(C)c2nc(C)cc(Nc3ccc(C(=O)N4CCOCC4)cc3)c2c1 | i | -4% | -5% | i | -1% | i
COc1ccc(NC2=C(C(C)=O)C(c3ccccc3)C(C(C)=O)C(C)(O)C2)cc1 (stereo not drawn) | ? | -18% | -1% | i | -23% | i
COc1ccc(/C=N/N(Cc2ccccc2)c2ccccc2)cc1O | i | 23µM* | 14% | i | 15µM* | ?
COc1cccc(-n2c(SCC(=O)NCCC3=CCCCC3)nc3n[nH]c(C)c3c2=N)c1 | i | -24% | 3% | i | -14% | 13µM*
Cc1ccc(C)c(N2CCN(C(=O)Cc3ccc(-n4c(=O)[nH]c5ccsc5c4=O)cc3)CC2)c1 | i | -14% | -10% | i | -8% | i
COc1ccc(CN2CCN(C(=O)c3ccccc3C(=O)c3ccccc3)CC2)cc1OC | i | -1% | 15% | i | 2% | 16µM*
Cc1ccc(CNc2nc(CN3CCNC(=O)C3)nc3ccccc23)o1 | / | / | / | i | / | /
O=C(CBr)c1ccc(Oc2ccc(C(=O)C[n+]3ccccc3Cl)cc2)cc1 | i | / | / | / | / | i
Nc1nc(Nc2ccc(Cl)cc2)nc(NCc2ccco2)c1[N+](=O)[O-] | i | 18µM* | -4% | i | ? | 16µM*
CCN(CC)CCCNC(=O)CSc1c2c(nc3cc(Cl)ccc13)CCCC2 | i | 23µM* | ? | / | 23µM* | i
COc1ccc(C(=O)c2ccc(OC)c(OC)c2)cc1 | i | 6% | 4% | i | 8% | i
SMILES | KB-3-1 cytotox | HT1080 IDH1KD tx | ATXN2 expr inh | ATXN viability | HT1080NT lethal | KB-V1 cytotox
CCN1CC2=C(OC(N)=C(C#N)C2c2cccs2)/C(=C\c2cccs2)C1 (stereo not drawn) | i | ? | ? | i | 22µM* | i
O=c1ccc(S(=O)(=O)N2CCCC2)cn1Cc1nc(-c2ccc(F)cc2)no1 | i | 0% | 3% | i | 0% | ?
NNc1nc(-c2ccccc2)cc(-c2ccccc2)n1 | ? | ? | ? | ? | -20% | i
COc1ccc(-c2cn3nc(N4CCC(C(=O)Nc5ccc(C)cc5)CC4)sc3n2)cc1 | i | / | / | / | / | i
COc1ccc(/C=N/Nc2cc(N3CCOCC3)ncn2)c(OC)c1 | i | 0% | -4% | i | 10% | ?
COC(=O)CCNC(=O)N1CCN(c2nnc(C)c3c(C)n(-c4ccccc4)nc23)CC1 | i | / | -9% | i | / | i
COCCNC(=O)Cn1cc(S(=O)(=O)Cc2ccccc2Cl)c2ccccc21 | i | / | / | / | / | i
O=C(C1CC1)N1CCc2cc(Br)cc(S(=O)(=O)N3CCCCCC3)c21 | ? | -16% | 6% | ? | -9% | 9.2µM*
COC(=O)c1c(NC(=O)CSc2nnnn2-c2ccccc2)sc2c1CCC(C(C)(C)C)C2 (stereo not drawn) | i | 2% | 10% | i | 14% | 15µM*
COc1ccc(CCn2c(-n3nc(C)cc3C)nc3c2c(=O)[nH]c(=O)n3C)cc1 | i | ? | -8% | i | ? | 1.6µM*
CCCCCNc1nc2c(-c3ccccc3)nnn2c2ccccc12 | i | / | 5% | i | / | i
O=C(Nc1ccc(S(=O)(=O)N2CCOCC2)cc1)c1cc(-c2cc(Cl)ccc2O)n[nH]1 | 12µM* | 16µM* | / | ? | ? | ?
Cc1nc2c(OCc3ccc(Cl)cc3Cl)cccn2c1N(C)Cc1cccs1 | ? | ? | 8.9µM* | / | ? | ?
Cc1nn(CCC(=O)NCc2cccc(Br)c2)c(=O)c2nn(-c3ccccc3)c(C)c12 | i | / | / | / | / | i
Cc1ccc(CSc2ccc3nnc(-c4ccccn4)n3n2)cc1 | i | -23% | 4% | i | 8% | ?
CCCCCCCCCCCCCCC[C@@H](O)[C@@H](N)CO | i | 21% | 0% | ? | 18µM* | ?
c1ccc(CCn2c(C3CC3)nc3ccccc32)cc1 | i | 3% | -2% | i | ? | 21µM*
CCC(c1nnnn1-c1ccc2c(c1)OCCO2)N1CCN(c2ccc(C)cc2)CC1 (stereo not drawn) | 18µM* | -14% | -16% | i | -10% | i
Nc1c(C(=O)Nc2ccc3c(c2)OCCO3)nnn1Cc1cccc(Br)c1 | i | 13µM* | 5% | ? | -28% | 15µM*
COC(=O)c1cc2oc(C)cc2n1Cc1c(C)cc(C)cc1C | i | / | 7% | i | / | i
